Laboratory results: PubChem BioAssay (NCI)
This is part of a sample that, as a whole, favours compounds with a hit. Of some 83,000 tested, about 20% had one in any assay.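 In brief: 96-well plates, 48 h treatment, single concentration, percent growth endpoint.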 Values without a mark were called inactive. Calls of active or inactive are those of the source. How the source made its calls: active means growth percent below 10; inactive means the rest.

Test system: HL-60(TB) leukemia
Experiment: NCI-60 one-dose screen, 48 h (100 = growth as untreated, 0 = no growth, -100 = all killed)
Conditions: 10 µM unless noted

| SMILES | growth |
| --- | --- |
| C=CCn1c(SCC(=O)Nc2ccc(C(=O)/C=C/c3ccc(Cl)cc3)cc2)nnc1-c1ccc(Br)cc1 | 76.2% |
| NCCCCCNc1noc(Cc2c[nH]c3cc(Br)ccc23)n1 | -48.8% (active) |
| COc1ccc2[nH]cc(-c3nonc3-c3c[nH]c4ccc(Br)cc34)c2c1 | 76.1% |
| C=C(C)[C@@H]1CC[C@]2(C(=O)O)CC[C@]3(C)[C@H](CC[C@@H]4[C@@]5(C)C[C@@H](CC#Cc6ccc(Cl)cc6)C(=O)C(C)(C)[C@@H]5CC[C@]43C)[C@@H]12 | 22.2% |
| CCOC(=O)C(C)(c1ccccc1)c1ccccc1 | 104% |
| Fc1cc2[nH]ncc2c2c3c(c(-c4cn[nH]c4)nc12)CCCC3 | -13.2% (active) |
| CCN1C(=O)N(CC)C2C1NN=C1SCC(=O)N12 (stereo not given) | 99.1% |
| COc1cccc(C(=O)Nc2ccc(CN3CCc4nc5cc(OC)c(OC)cc5cc43)cc2)c1 | 60% |
| CCCc1cc(=O)n2c(C(=O)Nc3ccccc3OC)c(C(=O)Nc3ccc(F)cc3)sc2n1 | 47.1% [30 µM] |
| C/C(Cc1ccc(Cl)cc1)=C(\c1ccc(O)cc1)c1ccc(Cl)cc1 | 95.7% |
| COc1ccc2c(c1)-c1c(c3cc(OC)ccc3n(CCN(C)C)c1=O)C2=O | 18% |
| CCCCC(=O)N(c1ccc(Nc2c3ccccc3nc3cc([N+](=O)[O-])ccc23)cc1)S(C)(=O)=O | 68.3% |
| Nc1nc2c(c3cnccc13)C(c1cccc(Cl)c1)Cc1cnccc1-2 (stereo not given) | 4.89% (active) |
| O=CCCCC(O)C=O (stereo not given) | 92.2% |
| COc1ccc(CN2c3ccccc3Oc3ccccc32)cc1F | 54.1% |
| N#CCNc1ccccc1N | 95.2% |
| Nc1ncnc2c1N=C(c1ccc(Cl)cc1)CC(c1ccc3c(c1)OCO3)N2 (stereo not given) | 90.7% |
| O=S(=O)(Cc1cccc2c(CS(=O)(=O)c3ccc(Cl)cc3)cccc12)c1ccc(Cl)cc1 | 93.5% |
| Cc1ccc2oc(=O)cc(C3C(C#N)=C(N)Oc4c3ccc3ccccc43)c2c1 (stereo not given) | 53.1% |
| N=C(N)c1ccc(-c2ccc(-c3cccs3)s2)s1 | -62% (active) |

| SMILES | growth |
| --- | --- |
| CC(C)NS(=O)(=O)/N=C1\NC(=O)NC1=C(Cl)Cl | 55.6% |
| CC(C(C(=O)N1CCCCC1)N1CCCCC1)N1CCCCC1 (stereo not given) | 104% |
| CC1C2CCC(C2)C1COCCOCCO (stereo not given) | 108% |
| COc1cccc(-c2nc(-c3ccc(N)cc3)co2)c1 | 52.9% |
| Cc1ccc(/C=C/c2c(C(=O)/C=C/c3ccc(Cl)cc3)c(C)nc3ccccc23)cc1 | -8.89% (active) |
| C=CCOC(=O)C1=C(C)N(CC)C(=O)N(CC)C1c1c(Cl)n(C)c2ccccc12 (stereo not given) | 96.9% |
| CNCc1cccc2c1OCCOCCOCCNS(=O)(=O)c1ccc(cc1)-c1cnc(N)c(n1)C(=O)N2 | -10.8% (active) |
| COC(=O)c1oc2c(C(=O)/C=C/c3ccc(OC)cc3)c(OCCN3CCOCC3)ccc2c1C | -24.1% (active) |
| O=C(c1ccccc1)c1ccco1 | 86.1% |
| CCCCCCNc1nc(NCCCCCC)c2[nH]c(NCCCCCC)nc2n1 | -60.2% (active) |
| C=C1C(=O)O[C@H]2[C@H]1CC/C(CNC(=O)/C=C/c1cc(OC)c(OC)c(OC)c1)=C\CC[C@@]1(C)O[C@@H]21 | -33.3% (active) |
| COc1ccc(/C=C/C(=O)c2cc3c(N)c(C(=O)Nc4ccccc4)sc3nc2C)cc1 | 2.92% (active) |
| C=CCc1cc(Cl)cc2c(OC(C)=O)c(C(C)=O)c(-c3ccccc3)nc12 | 107% |
| c1cc(OCCCCCOc2cccc(-c3nc4ccccc4[nH]3)c2)cc(-c2nc3ccccc3[nH]2)c1 | -32.2% (active) |
| CCN(CC)Cc1cc(Nc2ccnc3cc(Cl)ccc23)cc(-c2ccc(Cl)cc2)c1O | 51.3% |
| CCN(c1ccc(Cl)cc1)c1nc(-c2ccc([N+](=O)[O-])cc2)cs1 | 96.1% |
| CCCCCC/C=C\CCCCCCCCCc1cc(O)cc(OC)c1O | -44.7% (active) |
| CCCC(CC)(C(=O)Nc1ccc2nc(C)cc(N)c2c1)C(=O)Nc1ccc2nc(C)cc(N)c2c1 | 100% |
| NC(=S)N/N=C/c1cc(-c2cccc(N)c2)ccn1 | -12% (active) |
| COc1ccc(/C=C(\C#N)n2nc3cccc(F)c3n2)cc1 | 82% |
